High-throughput results (PubChem)
This is a sample that favours compounds with a hit; in the whole collection about 21% have one here.
IL-1B inflam inh = inflammasome signaling inhibition, IL-1 beta readout | THP-1 LPS/ATP IL-1B secretion, AlphaLISA, 16 h; hits give low values | activity change, % at 57.5 µM | 360,000 compounds, 4.7% hits | AID 743279; in the data active means activity change below about -50%; inconclusive means mostly about -30% to -49%
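THP-1 cells pretreated 1 hr with compounds (up to 57.5 uM final), then stimulated with LPS (250 ng/mL final) plus ATP (1.25 mM final); secreted IL-1B measured by AlphaLISA after 16 hr, decreased signal indicating inhibition.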
RORg inh = blocks mouse ROR gamma transcriptional activity; Drosophila S2 Gal4-RORgamma UAS-luciferase reporter, 20 h; Potency, µM (series often up to 53.6 µM), for the others: at the highest dose activity change, negative = inhibition, hits mostly inhibitors; 310,000 compounds, 5.4% hits; AID 2551; further: potency means the concentration at half of the fitted maximal effect; nearly all actives have a fitted effect of over 60% in size
Target sequence (P51450 whole entry, looked up, the tested form may be a part): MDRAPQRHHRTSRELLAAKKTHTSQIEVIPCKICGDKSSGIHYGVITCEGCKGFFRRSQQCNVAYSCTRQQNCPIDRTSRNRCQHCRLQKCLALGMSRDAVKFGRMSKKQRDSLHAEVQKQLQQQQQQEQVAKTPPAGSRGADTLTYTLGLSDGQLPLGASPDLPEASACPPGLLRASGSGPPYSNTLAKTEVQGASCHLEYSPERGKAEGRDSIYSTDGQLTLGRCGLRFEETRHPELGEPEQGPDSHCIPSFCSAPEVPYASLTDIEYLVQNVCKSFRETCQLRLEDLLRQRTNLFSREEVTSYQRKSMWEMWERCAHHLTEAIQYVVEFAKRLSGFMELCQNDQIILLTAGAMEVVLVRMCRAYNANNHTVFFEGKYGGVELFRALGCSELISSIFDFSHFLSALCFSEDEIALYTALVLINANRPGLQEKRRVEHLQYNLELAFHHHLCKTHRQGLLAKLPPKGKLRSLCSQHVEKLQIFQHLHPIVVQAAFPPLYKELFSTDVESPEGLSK
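Using a luciferase readout, inhibitors were identified by reduced reporter activity in Drosophila cells coexpressing a copper-inducible Gal4–ROR gamma fusion and UAS-driven Photinus luciferase, incubated 20 hr after 700 uM copper sulfate.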
DT40 TDP1 CPT = growth inhibition of DT40 Tdp1-/-;hTDP1 cells with camptothecin (screen for TDP1 inhibitors). chicken DT40 Tdp1-/-;hTDP1 cells + 20 nM CPT, ATP luminescence, 48 h. Potency, µM (top dose mostly 46.2 µM), without a hit: top-dose activity change, negative = growth inhibition, hits mostly inhibitors. 420,000 compounds, 12% hits; further: potency means the concentration at half of the fitted maximal effect; nearly all actives have a fitted effect of over 55% in size
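Chicken DT40 Tdp1-/- cells stably complemented with human TDP1 were seeded at 400 cells/well in medium containing 20 nM camptothecin, exposed to pin-transferred compounds, and grown at 37 °C for at least 48 hr. Viability was read as ATP luminescence.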
Gal4-VP16 FLuc = Gal4-VP16 reporter inhibition counter-screen. Drosophila S2 Gal4-VP16 UAS-luciferase, luminescence, 20 h. Potency, µM (titrated, usually from 53.6 µM), without a hit: top-dose activity, negative = inhibition, most hits filed as inhibitors. 310,000 compounds, 3.5% hits. AID 2546;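 further: Gal4-VP16 expression switched on by copper sulfate through the metallothionein promoter; potency means the concentration at half of the fitted maximal effect; nearly all actives have a fitted effect of over 50% in size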
TDP1 cell noCPT = qHTS for Inhibitors of human tyrosyl-DNA phosphodiesterase 1 (TDP1): qHTS in cells in absence of CPT; DT40 Tdp1-/- hTDP1 cells, no CPT, ATP luminescence, 48 h; Potency, µM (top dose mostly 46.2 µM), for inactives: top-dose activity change, negative = growth inhibition, most hits filed as inhibitors; 420,000 compounds, 15% hits; AID 686978, 2013; further: potency means the concentration at half of the fitted maximal effect; nearly all actives have a fitted effect of over 55% in size
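Cells were dispensed at 400 per well, compounds added by pin tool, plates incubated ≥48 hr at 37 °C, then CellTiter-Glo added for 30 min at room temperature before luminescence reading. Line: DT40 Tdp1-/- complemented with hTDP1; camptothecin omitted.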
ELG1 repair inh = blocks ELG1-dependent DNA repair in HEK293T cells; HEK293T ELG1-luciferase reporter, luminescence, 16 h; DNA damage induced by 5-fluorouridine; Potency, µM (titrated, usually from 46.1 µM), for inactives: top-dose activity change, negative = inhibition, hits mostly inhibitors; 330,000 compounds, 2.3% hits; AID 504467; further: potency means the concentration at half of the fitted maximal effect; nearly all actives have a fitted effect of over 55% in size
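Overnight (16 hr) co-exposure of 2,000 cells/well to 5-fluorouridine and compound at 37 °C preceded detection. Luciferase was quantified via ONE-Glo luminescence; loss of signal denotes inhibition.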
The depositor's hits bear a star. Unless noted, the call rests on the fitted dose curve; in most records, active means well fitted curve in the direction sought with a large enough effect; inconclusive means small, poorly fitted or top-dose-only effect, or another doubt; inactive means no such curve, though single readings can be large; an effect the other way counts as inactive or inconclusive. On the % scale 0 is the no-effect control and ±100 the full control effect.

Cn1ncc2c(N3CCN(c4ccccc4Cl)CC3)ncnc21 was read as DT40 TDP1 CPT inconclusive and TDP1 cell noCPT 21µM*.
`CCOC(=O)C1CCN(c2nc3ccccc3nc2C(C#N)C(=O)OCCOC)CC1` (stereo not drawn) gave IL-1B inflam inh -10, RORg inh -16%, DT40 TDP1 CPT inconclusive, Gal4-VP16 FLuc -3%, TDP1 cell noCPT inconclusive and ELG1 repair inh inconclusive.
For COc1cccc(-n2ccnc2SCC(=O)Nc2cccc(C)c2C)c1 the results were DT40 TDP1 CPT 21µM* and TDP1 cell noCPT 16µM*.
O=C1N(c2ccccc2C(F)(F)F)O[C@]1(c1ccccc1)C1CCCC1 was read as IL-1B inflam inh -5, DT40 TDP1 CPT -20%, TDP1 cell noCPT -18% and ELG1 repair inh inconclusive.
`CCC(=O)Nc1nc2ccc3sc(C)nc3c2s1` gave IL-1B inflam inh -5, RORg inh 18%, DT40 TDP1 CPT 18µM*, Gal4-VP16 FLuc -7%, TDP1 cell noCPT 23µM* and ELG1 repair inh 5%.
For COc1ccc(NC(=O)c2ccc(COCC(F)(F)F)cc2)cc1OC the results were IL-1B inflam inh 0, RORg inh 35%, DT40 TDP1 CPT 2%, Gal4-VP16 FLuc -1%, TDP1 cell noCPT inconclusive and ELG1 repair inh 11%.
`Cc1csc(NC(=O)C2CCN(S(=O)(=O)c3cccs3)CC2)n1` gave IL-1B inflam inh -20, RORg inh inconclusive, DT40 TDP1 CPT inconclusive, Gal4-VP16 FLuc -6%, TDP1 cell noCPT -4% and ELG1 repair inh inconclusive.
`CC(=O)Nc1ccc(-c2ccnc3c2CC(C)(C(=O)Nc2ccccc2)O3)cc1` (stereo not drawn) gave IL-1B inflam inh -24, DT40 TDP1 CPT 21µM* and TDP1 cell noCPT 18µM*.
For COc1ccc(-c2c(C(=O)O)c(C(=O)O)c3n2CCC3)cc1 the results were IL-1B inflam inh 19, RORg inh -16%, DT40 TDP1 CPT -14%, Gal4-VP16 FLuc inconclusive, TDP1 cell noCPT 3% and ELG1 repair inh 8%.
CCc1ccc(Nc2ncnc3c2cnn3-c2cc(Cl)ccc2C)cc1 was read as DT40 TDP1 CPT inconclusive and TDP1 cell noCPT -81%.
`COc1ccc(-n2c(=O)c(CCC(=O)N3CCN(c4ccccc4O)CC3)nc3ccccc32)cc1` gave IL-1B inflam inh -29, DT40 TDP1 CPT 26µM*, TDP1 cell noCPT inconclusive and ELG1 repair inh inconclusive.
Screening CC1CCN(C(=O)COC(=O)CCC(=O)c2ccc(Cl)cc2)CC1 returned IL-1B inflam inh 17, DT40 TDP1 CPT -21%, TDP1 cell noCPT 0% and ELG1 repair inh 0%.
`C/C(CC1CC(C)OC1=O)=N\NC(N)=S` (stereo not drawn) gave IL-1B inflam inh 22, RORg inh 8.9µM*, DT40 TDP1 CPT -11%, Gal4-VP16 FLuc inconclusive, TDP1 cell noCPT 15% and ELG1 repair inh 6%.
For CC(C)c1ccc(S(=O)(=O)c2cnc(SCC(=O)Nc3ccc4c(c3)OCCO4)[nH]c2=O)cc1 the results were DT40 TDP1 CPT -3% and TDP1 cell noCPT 0%.
